Test results as given in publication PMC9574860, “Chemical Toolkit for PARK7: Potent, Selective, and High-Throughput” (Journal of Medicinal Chemistry, 2022).
In all, about 7,900 compounds went through this assay and about 400 (5.1%) showed an effect of 50% or more. The full list was thinned out, with strong results kept by preference.

These molecules were tested against Parkinson's disease protein 7 (PARK7/DJ1) (human, UniProt Q99497) (assay: primary screen, percent inhibition; read as competition with a fluorescent probe by fluorescence polarization; higher = more effect of the substance). Conditions: 100 µM.
Chain of Parkinson's disease protein 7 (PARK7/DJ1) (Q99497 whole entry, looked up, the tested form may be a part): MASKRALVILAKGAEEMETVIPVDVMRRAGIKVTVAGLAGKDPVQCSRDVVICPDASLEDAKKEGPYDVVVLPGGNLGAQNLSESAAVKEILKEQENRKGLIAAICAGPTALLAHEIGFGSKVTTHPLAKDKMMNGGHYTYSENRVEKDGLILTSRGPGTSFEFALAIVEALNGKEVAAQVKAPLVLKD
Method in brief: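 Covalent fragments at 100 μM final were incubated 2 h with 0.2 μM PARK7, then 20 nM probe JYQ-107 added for a further 2 h. Fluorescence polarization read at 480/520 nm; relative FP loss versus reference controls gave remaining enzyme activity.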

SMILES | Inhibition %
Cc1ccc(S(=O)(=O)N2CCCCC2C2OCCO2)cc1 (stereo not drawn) | 3.92%
C=CC(=O)NCC1CCCc2sc(C)nc21 (stereo not drawn) | 5.16%
O=Cc1cccc(C(=O)O)c1O | 24.2%
FC(F)(F)c1ccccc1OCC1CO1 (stereo not drawn) | 11.7%
CC1(C)OB(c2c(Cl)cccc2Cl)OC1(C)C | 1.49%
N#CC(=Cc1ccccc1OCC(F)(F)F)C(N)=O | 22.7%
CC1CN(C(=O)C=Cc2ccnn2C)CC(C)N1.Cl (stereo not drawn) | 14.8%
O=C(CCl)Nc1nc(-c2ccco2)cs1 | 21.8%
Cc1ccccc1CCNC(=O)CCl | 8.29%
CC(OS(C)(=O)=O)C(C)c1ccc2ccccc2n1.Cl (stereo not drawn) | 24.3%
COc1cccc(NC(=O)CCCl)c1 | 11.2%
COC(=O)c1ccc(C)c(NC(=O)CCl)c1 | 3.25%
O=C(CCl)Nc1ccccc1C(F)(F)F | 11.7%
Cc1cc(NS(=O)(=O)C2=CCCCC2)c[nH]c1=O | 48.5%
C=CC(=O)N1CC2(CCOCC2)c2ccccc21 | 7.61%
C=CC(=O)Nc1ccc2occc2c1 | 9.28%
C=CC(=O)N1CCC(CCC#N)CC1 | 8.36%
O=C(CCl)c1cscn1 | 101%
CCCc1nnc(NS(=O)(=O)c2cccc(S(=O)(=O)F)c2)o1 | 98.8%
Cc1ccc(C=C(C#N)S(C)(=O)=O)s1 | 6.48%
Cc1nccc(NS(=O)(=O)c2ccc(S(=O)(=O)F)cc2)n1 | 57.9%
CNC(=O)Oc1noc(C)c1C | 84.8%
CS(=O)(=O)N1CCc2cc(C(=O)CCl)ccc21 | 36.2%
O=S(=O)(F)CCCS(=O)(=O)Nc1ccc(F)cn1 | 77.2%
Cn1cc(C=CC(=O)N2CCc3ccccc32)cn1 | 3.76%
O=C(CCl)N1CCN(S(=O)(=O)Cc2ccccc2)CC1 | 13.1%

SMILES | Inhibition %
CC1(C)OB(c2ccco2)OC1(C)C | 7.09%
Cn1c(=O)[nH]c2ccc(B3OC(C)(C)C(C)(C)O3)cc21 | 0.0918%
N#CSc1ccc(NC(=O)CCl)c(Cl)c1 | 55.8%
Cc1cc(C)nc(S)n1 | 17.2%
N#CSCc1nc2ccccc2[nH]1 | 24.5%
C=C(C(=O)O)c1ccccc1F | 3.02%
Cc1cccc(NC(=O)NC2C(=O)OCC2(C)C)n1 (stereo not drawn) | 7.98%
N#CSc1c(Cl)nc2sccn12 | 13.7%
O=C(CCl)c1ccc(F)c(F)c1 | 22.1%
O=C(CCl)N1CCCC1=O | 79.2%
CC1(C)C2CC=C(COCC3CO3)C1C2 (stereo not drawn) | 3.87%
CC1(C)OB(c2ccc(S(=O)(=O)NCCO)cc2)OC1(C)C | 4.41%
O=C(CCl)Nc1ccc(Cl)c(F)c1 | 36.8%
COc1ccc(C(C)(C)C)cc1S(=O)(=O)n1ccnc1C | 7.71%
COc1nc(C)ccc1C(=O)Nc1cccc(S(=O)(=O)F)c1 | 11.7%
O=C(O)c1cccc(CS)c1 | 30.4%
Cc1cccc(Oc2ccc(NC(=O)CCl)cc2)c1 | 81.6%
C=CC(=O)NC1C2CCOC2C12CCCC2 (stereo not drawn) | 5.2%
O=C(CCl)N(C1CCCCC1)C1CCCCC1 | 4.3%
Cc1csc(CC(=O)NNC(=O)CCl)n1.Cl | 0.415%
Cc1c(NC(=O)CCl)cccc1[N+](=O)[O-] | 8.38%
Cn1c(S)nc2ccccc2c1=O | 3.7%
O=C(CCl)Nc1ccc(Cl)cc1C(=O)O | 52.4%
O=C(NCCCS(=O)(=O)F)OCc1ccccc1 | 95.8%
C=CC(=O)N1C2CCC1CC(CC(F)F)C2 (stereo not drawn) | 6.6%
CN(CC1CC1)C(=O)CCl | 50.3%

SMILES | Inhibition %
CC1(C(=O)Nc2cccc(S(=O)(=O)F)c2)CCCC1 | 97.7%
O=C1COc2ccc(C(=O)CCl)cc2N1 | 8.16%
CC1(C)OB(c2ccc3ccoc3c2)OC1(C)C | 9.89%
CN(C)Cc1ccc(B2OC(C)(C)C(C)(C)O2)s1 | 5.59%
Cc1cc(C#N)nc(NC2CCCCCC2)n1 | 2.75%
C=CC(=O)N1CCCC(CC#N)C1 (stereo not drawn) | 5.07%
O=C(CCl)NN(c1ccccc1)c1ccccc1 | 10.3%
Cc1cc(C(=O)CCl)ccc1F | 24.6%
CN(C)S(=O)(=O)c1cccc(NC(=O)CCl)c1 | 15.5%
CC1CC1C(=O)N1CCC(CS(=O)(=O)F)CC1 (stereo not drawn) | 25.9%
C=CC(=O)NCC1CCSCC1 | 2.54%
Cc1nn(-c2ccccc2)c(O)c1C(=O)CCl | 64.4%
CCN(CC)S(=O)(=O)c1ccc(NC(=O)CCl)cc1 | 90.5%
O=C1CCc2cc(C(=O)CCl)c(F)cc2N1 | 1.18%
COC(=O)Nc1ccc(S(=O)(=O)F)cc1[N+](=O)[O-] | 101%
O=C(NCc1ccc2c(c1)OCO2)n1ccnc1 | 99.9%
COC(=O)C1CC(S(=O)(=O)F)CN1C(=O)C1CC1C (stereo not drawn) | 13.7%
CSC1(CNc2cccc(C#N)n2)CCC1 | 11.9%
C=CC(=O)Nc1ccccc1 | 3.57%
N#CC(=Cc1ccc(N)cc1)C(N)=O | 8.09%
C=CC(=O)N(C)CC(=O)N1c2ccccc2NC(=O)CC1C (stereo not drawn) | 1.23%
O=C(CCl)c1ccc(F)c(C(=O)CCl)c1 | 100%
O=C(O)c1ccc(CCCl)cc1 | 8.12%
COc1ccc(CS)c(OC)c1 | 5.78%
CC1(C)OB(c2cccc(Cl)c2)OC1(C)C | -3.11%
CC1(C)OB(c2ccc(N)c(CO)c2)OC1(C)C | 7.71%

SMILES | Inhibition %
CS(=O)(=O)c1ccc(OCCCl)cc1 | 4.09%
O=C(NCCS(=O)(=O)F)c1ccccc1 | 13.4%
CN(C)c1ccc(CNC(=O)n2ccnc2)cc1 | 97%
CC(=O)Nc1nn(C)cc1S(=O)(=O)F | 14.8%
CC(=O)Nc1ccc(NC(=O)CCl)cc1 | 4.19%
Cc1nc(S)c(C#N)cc1C(=O)Nc1ccccc1 | 10.1%
CC(C)CC(=O)NNS(=O)(=O)c1ccc(S(=O)(=O)F)cc1 | 30.6%
N#Cc1ccc(Cl)cn1 | 8.27%
C=CC(=O)N1CCCC(NC(C)=O)C1 (stereo not drawn) | 8.6%
O=C(CCl)NCCc1ccc(F)cc1 | 26.6%
O=c1c2sccc2nc(S)n1CCCN1CCOCC1 | 1.46%
Cc1cc(C)nc(S)c1 | 6.52%
N#Cc1nc(N2CC(CF)C2)ccc1Cl | 3.54%
O=C(CC1SC(=O)NC1=O)Nc1ccccc1 (stereo not drawn) | 82.7%
O=C(CCl)N1CCc2cc([N+](=O)[O-])ccc21 | 5.06%
CC1(C)NC(=O)N(CCS(=O)(=O)F)C1=O | -4.21%
CS(=O)(=O)OCC1(C#N)CCCCC1 | 8.05%
C=CC(=O)N1Cc2ccccc2OC(C)(C)C1 | 13.6%
C=CC(=O)NCC1COC(=O)N1 (stereo not drawn) | 13.5%
CN(C(=O)CCl)c1nc2ccccc2s1 | 3.42%
O=C(N1CCc2sccc2C1)n1ccnc1 | 15.4%
O=C(CCl)NC(=O)Nc1ccccc1 | 28.5%
O=C(CCl)NCc1ccc(C(=O)N2CCOCC2)cc1 | 19.5%
Nc1ccc2nc(S)ccc2c1 | 67.6%
O=C(CCl)NCC(=O)N1CCCC1 | 2.12%
Cc1ccc(C=CS(=O)(=O)NCCC(=O)O)cc1 | 5.97%

SMILES | Inhibition %
O=C(CCl)c1cc2c3c(c1)CC(=O)N3CCC2 | 21.1%
COC(=O)c1ccc(Cl)c(S(=O)(=O)F)c1 | 9.08%
O=C(O)c1ccnnc1S | 83.3%
Cc1cc(NS(=O)(=O)C=Cc2ccccc2)ccn1 | 29.4%
COc1ccc(S(=O)(=O)n2ccc(C)n2)cc1 | 7.42%
C=C(C)Cn1c(C#N)nc(C)c1C | 2.82%
Cc1cc(I)ccc1NC(=O)CCl | 7.36%
CCN(C(=O)CCl)C1CC1 | 5.24%
Cc1ccccc1CN(C)C(=O)CCl | 56.6%
O=S(=O)(F)c1ccc(Cl)cc1 | 27%
O=C(CCl)N1CCN(S(=O)(=O)c2ccccc2)CC1 | 8.48%
OB(O)c1ccc(OCC2CCCCO2)cc1 (stereo not drawn) | 27.9%
CN(Cc1ccc2c(c1)OCCO2)C(=O)CCl | 91.9%
C=CC(=O)N1CCCC(n2ccc(C(=O)NC)n2)C1 (stereo not drawn) | 8.31%
C=CC(=O)N1CCN(C(=O)OCC(C)C)CC1 | 11.5%
CN(Cc1ccc(Br)cc1)C(=O)CCl | 52.8%
COCC(C)NS(=O)(=O)C=Cc1ccc(Cl)cc1 (stereo not drawn) | 13.7%
O=C(O)CN1C(=O)CSC1=O | 17.6%
COc1ccc(C(=O)CCl)c(OC)c1 | 41.1%
O=C(Nc1ccccc1)c1cccnc1S | 3.52%
CC1(C)OB(c2ccc(N)cc2)OC1(C)C | 5.89%
Cn1ncc(C(=O)Nc2cccc(S(=O)(=O)F)c2)c1C#N | 4.68%
